Only some compounds are listed: those with a hit (about 1.7% of all), similar ones and a draw of the others.
Rin1 Abl inh: inhibitors of Rin1-Abl protein binding, primary screen, biochemical, TR-FRET; Tyrosine-protein kinase ABL1 (Homo sapiens) + Ras and Rab interactor 1 (Homo sapiens), …; actives 0.4% (n = 360,000); AID 588664, 2011; inhibition, % at 7.35 µM; in the data active = inhibition above about 5%, passing the limit was not always enough
Neddyl block: inhibitors of cullin neddylation, primary screen, biochemical, TR-FRET, uHTS, NAE and Ubc12; inhibition, % at 25 µM; actives 0.58% (n = 360,000); NEDD8-conjugating enzyme Ubc12 (Homo sapiens) + NEDD8-activating enzyme E1 regulatory …; in the data active = inhibition above about 36%
SUMO1 PPI mod: modulators of SUMO1 protein-protein interactions, primary screen, biochemical, uHTS; AID 602429, 2012; actives 0.33% (n = 360,000); Small ubiquitin-related modifier 1 (Homo sapiens), P63165; inhibition, % at 20 µM; SUMO1 binding to a labelled peptide, TR-FRET, 1 h; in the data active = inhibition above about 37%
Target sequence (P63165 whole entry, looked up): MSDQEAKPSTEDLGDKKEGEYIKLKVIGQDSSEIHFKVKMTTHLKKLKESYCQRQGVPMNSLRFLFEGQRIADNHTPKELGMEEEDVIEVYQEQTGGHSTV
ATG4B inh: ATG4B protease inhibitors, primary screen, biochemical, fluorescence, uHTS; inhibition, % at 8.33 µM; ATG4B cleavage of LC3-PLA2, NBD-HPC fluorescence, 1 h; Cysteine protease ATG4B (Homo sapiens), Q9Y4P1; actives 0.51% (n = 340,000); AID 504462, 2011; in the data active = inhibition above about 40%
Target sequence (Q9Y4P1 whole entry, looked up): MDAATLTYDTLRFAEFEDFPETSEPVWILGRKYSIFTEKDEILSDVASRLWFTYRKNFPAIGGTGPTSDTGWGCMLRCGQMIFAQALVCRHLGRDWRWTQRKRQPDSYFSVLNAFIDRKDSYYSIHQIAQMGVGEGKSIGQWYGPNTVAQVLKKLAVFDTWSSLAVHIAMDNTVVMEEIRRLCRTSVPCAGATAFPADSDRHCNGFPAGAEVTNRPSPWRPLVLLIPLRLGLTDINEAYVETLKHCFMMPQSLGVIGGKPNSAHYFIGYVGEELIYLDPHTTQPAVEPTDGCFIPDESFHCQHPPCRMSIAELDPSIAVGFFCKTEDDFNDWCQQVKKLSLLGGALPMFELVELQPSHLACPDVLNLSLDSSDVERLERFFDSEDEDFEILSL
Rin1-Abl confirm: Rin1-Abl binding inhibitor retest, confirmation, biochemical, TR-FRET; shares compounds with Rin1 Abl inh; purified proteins; inhibition, % at 7.35 µM; actives 49% (n = 1,300)
GFP quench: GFP fluorescence inhibitors and quenchers, artefact control for Rin1-Abl interaction inhibitor project, biochemical; shares compounds with Rin1 Abl inh; inhibitors/quenchers counterscreen; inhibition, % at 6.75 µM; actives 8.5% (n = 1,300);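 note: ABL1-eGFP fusion protein alone without its partner RIN1-SBP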
GFP quench DR: GFP fluorescence inhibitors and quenchers, dose response, artefact control for Rin1-Abl interaction inhibitor project, biochemical; 230 tested, under 10 active; shares compounds with Rin1 Abl inh; GFP fluorescence interference/quenching counterscreen; IC50, µM; call rule not given here;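 note: ABL1-eGFP fusion protein alone without its RIN1 binding partner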
Each line names hits and unclear results; the compound was inactive in the other large screens (follow-up assays come after a bar, where shown). Cut-off read from the data, not from the text of the source, unless noted: active = inhibition above about 6.5%; inactive = the rest.

CC1CC(=O)c2cnc(Nc3cccc(C(F)(F)F)c3)nc2C1 (centres undefined)	none
CSCCC(NC(=O)c1ccco1)C(=O)N1CCN(C(c2ccccc2)c2ccccc2)CC1 (centres undefined)	none
COC(=O)C1CCN(S(=O)(=O)c2ccc(Br)s2)CC1	none
CCOc1nc(Nc2ccc(OC)cc2)nc(OCC)n1	Rin1 Abl inh 9.2 | Rin1-Abl confirm inactive | GFP quench inactive
CC(=O)NN1C(=O)/C(=C/c2ccc(Br)o2)SC1=S	Rin1 Abl inh 6.5 | Rin1-Abl confirm inactive | GFP quench inactive
CC(=O)c1ccc(NC(=O)C2(S(=O)(=O)c3ccccc3)CC2)cc1	Rin1 Abl inh 10.4 | Rin1-Abl confirm inactive | GFP quench inactive
CCN(CC)C(=O)CSc1nc(COc2ccccc2)nc2ccccc12	Rin1 Abl inh 41.5 | Rin1-Abl confirm 37.0 | GFP quench inactive
COc1ccccc1S(=O)(=O)N(C)C[C@H]1OCc2cn(nn2)CCCC(=O)N([C@@H](C)CO)C[C@@H]1C	none (no result: ATG4B inh)
CCCC(=O)Nc1ccc(N2CCN(C(=O)c3cc4ccccc4o3)CC2)cc1	Rin1 Abl inh 11 | Rin1-Abl confirm 8.1 | GFP quench inactive
Cc1ccc(C(=O)NCc2ccncc2)cc1S(=O)(=O)Nc1cccc(C)c1C	Rin1 Abl inh 15.4 | Rin1-Abl confirm inactive | GFP quench inactive
Cc1ccc(C2N(c3cccc(Cl)c3)C(=O)N3CCCN23)cc1 (centres undefined)	Rin1 Abl inh 29.4 | Rin1-Abl confirm 29.6 | GFP quench inactive | GFP quench DR inactive
O=C(CCCSc1nc2ccccc2[nH]1)N1CCN(c2ccccc2)CC1	Rin1 Abl inh 7.0 | Rin1-Abl confirm 7.1 | GFP quench inactive
O=C(Nc1ccc(C(=O)O)cc1)/C(=C\c1ccccc1)NC(=O)c1ccco1	Rin1 Abl inh 8.6 | Rin1-Abl confirm inactive | GFP quench inactive
Cc1noc(C)c1CSc1nc2sc(C)c(C)c2c(=O)n1-c1ccccc1	none
COc1ccc(/C=C/CN2CCC(Oc3ccc(C(=O)N4CCCCC4)cc3)CC2)cc1	Rin1 Abl inh 7.2 | Rin1-Abl confirm inactive | GFP quench inactive
CCc1nnc(NC(=O)CSc2nnc(CNC(=O)c3cc(OC)c(OC)c(OC)c3)o2)s1	Rin1 Abl inh 8.2 | Rin1-Abl confirm inactive | GFP quench inactive
Cc1cc2c(N)cccc2nn1	Rin1 Abl inh 12, SUMO1 PPI mod 73 | Rin1-Abl confirm inactive | GFP quench inactive
COc1ccccc1/C=C1\SC(=S)N(CCC(=O)Nc2ccc(C(=O)O)c(O)c2)C1=O	none
Cc1ccc2nc(SCC(=O)Nc3ccc(F)cc3)nc(=O)n2c1	none
CNc1nc(OC)nc(N(C#N)CN2C(=O)c3ccccc3S2(=O)=O)n1	Rin1 Abl inh 18.8 | Rin1-Abl confirm inactive | GFP quench inactive
COc1ccc(Br)cc1CN(C)C(=O)c1ccccc1OCc1c(C)noc1C	Rin1 Abl inh 9.0 | Rin1-Abl confirm inactive | GFP quench inactive
Cc1ccccc1Cn1cc(NC(=O)c2nn(C)cc2Cl)cn1	none
Cc1ccc(CCNC(=O)c2ccc3nc4ccc(Cl)cc4c(=O)n3c2)cc1	none
CC(C)(C)c1nnc(NS(C)(=O)=O)s1	Rin1 Abl inh 9.9 | Rin1-Abl confirm inactive | GFP quench inactive
O=C(O)Cc1cn(Cc2cccc(Cl)c2)c2ccccc12	none
CN(C(=O)c1ccc(NC(=O)Cc2ccc(NC(=O)C3CCN(C(=O)C4CC4)CC3)cc2)cc1)C1CC1	Rin1 Abl inh 37.0 | Rin1-Abl confirm 34.1 | GFP quench inactive | GFP quench DR inactive
O=C1CC=Nc2ccc([N+](=O)[O-])cc21	Rin1 Abl inh 14.5 (no result: ATG4B inh) | Rin1-Abl confirm inactive | GFP quench inactive
O=C(c1ccc(Cl)c(S(=O)(=O)N2CCc3ccccc3C2)c1)N1CCN(c2ccccc2)CC1	none
COc1ccccc1C(=O)Nc1cc2c(cc1C(=O)O)OCCCO2	none
Cc1noc(C)c1C(=O)OCC(=O)NC1CCCCC1C (centres undefined)	none
CC1CCCN(C(=O)C2CCN(S(=O)(=O)c3ccc4c(c3)CC(C)N4C(=O)C3CC3)CC2)C1 (centres undefined)	Rin1 Abl inh 15.0 | Rin1-Abl confirm inactive | GFP quench inactive
CC1(C(=O)NS(=O)(=O)c2ccccc2C(F)(F)F)CCN1C(=O)CCc1cccs1 (centres undefined)	none (no result: ATG4B inh)
CCS(=O)(=O)N1CCC2(CC1)OCCN2S(=O)(=O)c1ccccc1	none (no result: ATG4B inh)
CN1CCN(C(=O)c2cccc3c(-c4ccc(F)c(F)c4)coc23)CC1	none (no result: ATG4B inh)
O=c1cc(-c2ccccc2)nc2c(Cl)cc(Cl)cn12	none (no result: ATG4B inh)
COc1cc2nc(Nc3ccc(F)cc3)nc(N)c2cc1OC	Rin1 Abl inh 14 | Rin1-Abl confirm 16 | GFP quench inactive
N=c1ccn(O)cc1CCc1ccccc1	Rin1 Abl inh 17.1 | Rin1-Abl confirm 21.6 | GFP quench inactive | GFP quench DR inactive
CSCCC(C(=O)NC1CCCC1)n1c(-c2ccncc2)nc2ccccc21 (centres undefined)	none (no result: Rin1 Abl inh, ATG4B inh)
COC(=O)CN1C(=O)N/C(=C/c2ccc(OC)cc2)C1=O	none
Cc1ccc(-c2[nH]ncc2/C=N/n2c(COc3ccccc3)nc3ccccc3c2=O)cc1	none
CSc1nc2sc3c(c2c(=O)[nH]1)CCC3	Rin1 Abl inh 5.8 | Rin1-Abl confirm inactive | GFP quench inactive
Cc1ccc(NC2C(=O)NC(=O)NC2=O)cc1	Rin1 Abl inh 17.0 | Rin1-Abl confirm 15.8 | GFP quench inactive
Brc1ccc([C@H]2C=C[C@H]3CCCN4CC[C@H]2[C@@H]3[C@]42CO2)cc1	none (no result: Rin1 Abl inh, ATG4B inh)
O=C(CC1C(=O)NCCN1Cc1c(F)cccc1Cl)NCCCOc1cccnc1 (centres undefined)	Rin1 Abl inh 14.3 | Rin1-Abl confirm 11.8 | GFP quench inactive
CCn1cc(C(=O)OCC(=O)Nc2ccccc2OC(F)F)c(=O)c2ccc(C)nc21	none
CC(C)(O)C#Cc1cccc(-c2nc(C(=O)NCCCN3CCOCC3)cc3c2[C@H](CCO)N(S(=O)C(C)(C)C)C3)c1 (some centres undefined)	none (no result: ATG4B inh)
Nc1nc(NC2CCCC2)cc(=O)[nH]1	Rin1 Abl inh 18 | Rin1-Abl confirm 24 | GFP quench inactive | GFP quench DR inactive
O=C(Nc1cccc(-c2nnc(-c3ccco3)o2)c1)c1ccccc1	Rin1 Abl inh 10.2 | Rin1-Abl confirm inactive | GFP quench inactive
COc1ccc(/C=C/C(=O)Nc2ccc(C(N)=O)cc2)cc1OC	none
